The results in this text go back to PubChem BioAssay (NCATS).

Structures are written as SMILES. Records with an inconclusive call do not appear. Unmarked numbers belong to inactive results. Activity calls are given as the source filed them. The call rests on the fitted dose curve; in most records, active means well fitted curve in either direction with a large enough effect (not every such curve was filed as active); inconclusive means small, poorly fitted or top-dose-only effect, or another doubt; inactive means flat fitted curve, though single readings scatter.
On the % scale 0 is the no-effect control and ±100 the full control effect.

One assay is described as follows: AP1 Signaling Pathway (AID 357). The settings on record: ME-180 (cervical carcinoma) AP-1-bla reporter, EGF-induced, beta-lactamase ratio, 5 h; at 17.2 µM (top of the series) unless noted. In outline: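 Cells are seeded overnight, exposed to compound titrations and an EC50 level of EGF for 5 hours at 37 °C, then loaded with CCF4 dye for 2.5 hours. Beta-lactamase activity under the AP-1 element is read as a blue/green ratio.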
`CCc1ccc(NC(=O)CSC2=C(C#N)C(c3ccc4c(c3)OCO4)CC(=O)N2)cc1` (stereo not drawn): the activity change, negative = inhibition is -19.8%.
Still for that read-out and setting: the same measure for `Cc1cc(=O)oc2c(CN3CCCCC3)c(O)c(Cl)cc12`: 22.5%; for `c1ccc2c(c1)[nH]c1c(N3CCC4(CC3)OCCO4)ncnc12`: -1.63%; for `C=C(Br)CN1CCN(CC(=C)Br)CC1`: 10.5%.
On the same count and under the same terms, next, `N#Cc1c(N)nc(SCC(=O)NCc2ccc3c(c2)OCO3)c(C#N)c1-c1cccs1`: -27.2%; `CCCCOc1cccc(-c2nnc(N)s2)c1`: -19.6%.
Consider `CC1(C(=O)CSc2ncn[nH]2)CCC(=O)O1` (stereo not drawn), for which the activity change, negative = inhibition was -3.81%.
Consider `O=C(CC(c1ccccc1)c1ccco1)N1CCOCC1` (stereo not drawn), for which the activity change, negative = inhibition was -9.46%.
Turning to `CCn1cc(C(=O)NCc2ccccn2)c(=O)c2cc(F)c(N3CCN(C)CC3)cc21`, the activity change, negative = inhibition is -1.53%.
The same measure, in the same setting: next, `NC(=O)CSc1c[nH]c2ccccc12`: 2.78%.
Still for that read-out and setting: the same measure for `CC1(C)Cc2c(C#N)c(NCCc3ccccc3)nc(-c3ccco3)c2CO1`: 14.4%; for `Cc1cc(=O)oc(C)c1C(=O)NCC(C)NC(=O)c1c(C)cc(=O)oc1C` (stereo not drawn): 0.223%.
Same read-out and setting: the same measure for `CN(CCCCCC(=O)/C=N/O)Cc1ccccc1`: 26.2%.
For the molecule `CCCCc1nc(NCCNC(=O)c2ccco2)c(C#N)c2c1CSC(C)(C)C2`, the activity change, negative = inhibition is -22.7%.
Same read-out and setting: next, `COc1ccc(C(CC(=O)N2CCOCC2)C(C)C)cc1` (stereo not drawn): 8.67%; `CSc1nc2sc3c(c2c2nnnn12)CCC3`: -5.46%; `O=C(Nc1ccccn1)c1ccc(=O)[nH]n1`: -7.67%.
On the same count and under the same terms, next, `Cc1cccc(OCc2nc(C)cc(=O)[nH]2)c1`: 9.24%; `O=C(C1CC1(c1ccccc1)c1ccccc1)N1CCOCC1` (stereo not drawn): -9.16%; `COc1ccc(/C(O)=C2\C(=O)C(=O)N(c3cc(C)on3)C2c2cccc(OC)c2OC)cc1C` (stereo not drawn): -5.37%.
The same measure, in the same setting: the same measure for `CCOC(=O)c1[nH]c2cc3c(cc2c1NC(=O)CN1CCc2ccccc2C1)OCO3`: -23.5%; for `CC(C)(C)OC(=O)N1CC=C2C(C#N)=C(N)C(C#N)(C#N)[C@H](c3cccnc3)[C@H]2C1`: 3.85%; for `O=C(NCCN1CCCCC1)c1ccc(=O)oc1`: 13.4%.
`CCOc1ccc(-c2nc(C#N)c(NCC(C)C)o2)cc1`: the activity change, negative = inhibition was -22.8%.
The same measure, in the same setting: next, `N#Cc1c2c(c(-c3ccccc3)[nH]c1=O)CCCC2`: 5.23%; `O=C(Cc1ccccc1)Nc1cccc(-c2nnc(-c3ccco3)o2)c1`: -23.3%.
For `CCOC(=O)CSc1nc(N)c(C#N)c(-c2ccc(OC)cc2)c1C#N`, the activity change, negative = inhibition was -27.1%.
On the same count and under the same terms, next, `COc1cc2nc(-c3ccccc3)nc(N3CCCC3)c2cc1OC`: 24.5%; `CCOC(=O)C1=C(C)N=C2SC(C)C(=O)N2C1c1ccc(OC(C)=O)c(OC)c1` (stereo not drawn): -14.1%; `C(=N\n1cnnc1)/c1cccnc1`: -4.05%.
On the same count and under the same terms, next, `N#CC1=C(N)N2C(=C(C#N)C1c1ccccc1)Sc1ccccc12` (stereo not drawn): 17.5%; `O=C(/C=C/c1ccccc1)c1ccccc1`: 19.8%; `COC(=O)C1C(=O)CC(C)(O)C(C(=O)OC)C1c1ccccc1F` (stereo not drawn): 0.159%.
Turning to `CCOC(=O)CSC1=C(C#N)C(=O)NC(c2ccc(OC)c(OC)c2)S1` (stereo not drawn), the activity change, negative = inhibition was -12.5%.
Same read-out and setting: next, `Cn1ncc2nnn(-c3ccccc3)c(=O)c21`: 3.86%.
The same measure, in the same setting: next, `Cc1cc(=O)oc(C)c1C(=O)NCCN1CCOCC1`: 11.5%; `O=C(c1ccccc1)c1cc(-c2ccccc2)on1`: -5.5%.
For `CCOC(=O)COc1ccc(Oc2nc(C)cc(OC)n2)nn1`, the activity change, negative = inhibition is 13.9%.
The same measure, in the same setting: the same measure for `CCSc1nc(O)c(C2OC(=O)c3c2ccc(OC)c3OC)c(=O)n1-c1ccccc1` (stereo not drawn): -10.9%.

Another assay is described as follows: NFAT Signaling Pathway (AID 444).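 Further: carbachol stimulus at about its EC50 of 1 µM final.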 The settings on record: Jurkat NFAT-bla M1, carbachol, beta-lactamase ratio, 5 h; at 17.2 µM (top of the series) unless noted. In outline:
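Read-out: CCF4 FRET ratio (460 nm/530 nm) after 1 h RT dye loading, used for %activity and AC50 from titration series. Cells: Jurkat NFAT-β-lactamase/M1 line, treated with compound plus 1 uM carbachol for 5 h, 37 °C.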
As for `CCc1ccc(NC(=O)CSC2=C(C#N)C(c3ccc4c(c3)OCO4)CC(=O)N2)cc1` (stereo not drawn), the activity change, negative = inhibition is -5.09%.
Same read-out and setting: the same measure for `Cc1cc(=O)oc2c(CN3CCCCC3)c(O)c(Cl)cc12`: 23.5%; for `c1ccc2c(c1)[nH]c1c(N3CCC4(CC3)OCCO4)ncnc12`: 7.49%; for `C=C(Br)CN1CCN(CC(=C)Br)CC1`: -10.3%.
As for `N#Cc1c(N)nc(SCC(=O)NCc2ccc3c(c2)OCO3)c(C#N)c1-c1cccs1`, the activity change, negative = inhibition is -13.6%.
Take `CCCCOc1cccc(-c2nnc(N)s2)c1`: the activity change, negative = inhibition is 7.5%.
Still for that read-out and setting: the same measure for `CC1(C(=O)CSc2ncn[nH]2)CCC(=O)O1` (stereo not drawn): 2.7%; for `O=C(CC(c1ccccc1)c1ccco1)N1CCOCC1` (stereo not drawn): 1%; for `CCn1cc(C(=O)NCc2ccccn2)c(=O)c2cc(F)c(N3CCN(C)CC3)cc21`: -29.8%.
The same measure, in the same setting: the same measure for `NC(=O)CSc1c[nH]c2ccccc12`: 0.963%; for `CC1(C)Cc2c(C#N)c(NCCc3ccccc3)nc(-c3ccco3)c2CO1`: 80.9% [activator] (active).
As for `Cc1cc(=O)oc(C)c1C(=O)NCC(C)NC(=O)c1c(C)cc(=O)oc1C` (stereo not drawn), the activity change, negative = inhibition is 10.2%.
Same read-out and setting: the same measure for `CN(CCCCCC(=O)/C=N/O)Cc1ccccc1`: -28%.
Still for that read-out and setting: the same measure for `CCCCc1nc(NCCNC(=O)c2ccco2)c(C#N)c2c1CSC(C)(C)C2`: 12.2%; for `COc1ccc(C(CC(=O)N2CCOCC2)C(C)C)cc1` (stereo not drawn): 3.99%.
On the same count and under the same terms, the same measure for `CSc1nc2sc3c(c2c2nnnn12)CCC3`: -14.8%; for `O=C(Nc1ccccn1)c1ccc(=O)[nH]n1`: 0.366%.
On to `Cc1cccc(OCc2nc(C)cc(=O)[nH]2)c1`, for which the activity change, negative = inhibition was -0.73%.
For `O=C(C1CC1(c1ccccc1)c1ccccc1)N1CCOCC1` (stereo not drawn), the activity change, negative = inhibition is 10.4%.
Turning to `COc1ccc(/C(O)=C2\C(=O)C(=O)N(c3cc(C)on3)C2c2cccc(OC)c2OC)cc1C` (stereo not drawn), the activity change, negative = inhibition was 6.15%.
Still for that read-out and setting: next, `CCOC(=O)c1[nH]c2cc3c(cc2c1NC(=O)CN1CCc2ccccc2C1)OCO3`: -10.9%; `CC(C)(C)OC(=O)N1CC=C2C(C#N)=C(N)C(C#N)(C#N)[C@H](c3cccnc3)[C@H]2C1`: 4.36%; `O=C(NCCN1CCCCC1)c1ccc(=O)oc1`: 6.11%.
For the molecule `CCOc1ccc(-c2nc(C#N)c(NCC(C)C)o2)cc1`, the activity change, negative = inhibition is -3.57%.
On the same count and under the same terms, the same measure for `N#Cc1c2c(c(-c3ccccc3)[nH]c1=O)CCCC2`: 10.7%.
On the same count and under the same terms, next, `O=C(Cc1ccccc1)Nc1cccc(-c2nnc(-c3ccco3)o2)c1`: 11.7%.
On the same count and under the same terms, the same measure for `CCOC(=O)CSc1nc(N)c(C#N)c(-c2ccc(OC)cc2)c1C#N`: 2.57%; for `COc1cc2nc(-c3ccccc3)nc(N3CCCC3)c2cc1OC`: -11.3%.
Take `CCOC(=O)C1=C(C)N=C2SC(C)C(=O)N2C1c1ccc(OC(C)=O)c(OC)c1` (stereo not drawn): the activity change, negative = inhibition was 10.3%.
Same read-out and setting: next, `C(=N\n1cnnc1)/c1cccnc1`: -13.4%; `N#CC1=C(N)N2C(=C(C#N)C1c1ccccc1)Sc1ccccc12` (stereo not drawn): -26.8%; `O=C(/C=C/c1ccccc1)c1ccccc1`: -14.4%.
Same read-out and setting: next, `COC(=O)C1C(=O)CC(C)(O)C(C(=O)OC)C1c1ccccc1F` (stereo not drawn): -0.943%; `CCOC(=O)CSC1=C(C#N)C(=O)NC(c2ccc(OC)c(OC)c2)S1` (stereo not drawn): -123% (active); `Cn1ncc2nnn(-c3ccccc3)c(=O)c21`: -4.96%.
Regarding `Cc1cc(=O)oc(C)c1C(=O)NCCN1CCOCC1`, the activity change, negative = inhibition is 7.8%.
Still for that read-out and setting: the same measure for `O=C(c1ccccc1)c1cc(-c2ccccc2)on1`: -10%; for `CCOC(=O)COc1ccc(Oc2nc(C)cc(OC)n2)nn1`: 12.6%; for `CCSc1nc(O)c(C2OC(=O)c3c2ccc(OC)c3OC)c(=O)n1-c1ccccc1` (stereo not drawn): 4%.
